Results on 26 compounds are retold here after PubChem BioAssay (NCATS).

Inconclusive results are not listed. Calls of active or inactive are those of the source. Calls come from the whole dose curve; as a rule, active = well fitted cell-killing curve with a large enough effect; inconclusive = small, poorly fitted or top-dose-only effect, or effect the other way; inactive = flat fitted curve, though single readings scatter.
% is set by controls: 0 for no effect and ±100 for the full control effect; potency is the fitted concentration of half-maximal effect.

The experiment concerns PA-1. Nature of the experiment: Primary qHTS to identify gynecologic anti-cancer compounds using libraries of approved drugs and bioactive compounds (AID 1345084). Note: nearly all actives have a fitted effect of over 55% in size. As to conditions: Gynecologic cancer cell panel viability, ATPlite luminescence, 48 h; series mostly up to 57.5 µM; activity change, negative = cytotoxicity: at the top concentration. The method in brief:
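ATP-based viability (ATPlite), 1,000 cells/well, 16 h pre-incubation, 48 h compound at 37 C, 5% CO2, 15 min RT before read.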
A general note: qHTS replaces the single test concentration by a dilution series.
Turning to `Cc1cnc(Nc2ccc(F)cc2Cl)nc1-c1c[nH]c(C(=O)N[C@H](CO)c2cccc(Cl)c2)c1`, the Potency was 31.6 µM (active). Consider `COC(=O)Nc1ccc(-c2nc(N3CCOCC3)c3cnn(C4CCN(Cc5cccnc5)CC4)c3n2)cc1`, for which the Potency was 15.8 µM (active).

`C=CC(=O)Nc1cc2c(Nc3ccc(F)c(Cl)c3)ncnc2cc1OCCCN1CCOCC1`: the “activity change, negative = cytotoxicity” value is 7.55% (inactive). On to `O=C(Nc1ncc(-c2cc(C(F)F)nn2-c2c(Cl)cccc2Cl)s1)C1CC1`, for which the Potency is 1.78 µM (active). Take `CC(C)(O)c1cc2nc(-c3cnc(N)nc3)nc(N3CCOCC3)c2s1`: the Potency is 8.91 µM (active). Turning to `COc1cc(C)c(Sc2cnc(NC(=O)c3ccc(CNC(C)C(C)C)cc3)s2)cc1C(=O)N1CCN(C(C)=O)CC1` (stereo unspecified), the Potency was 22.4 µM (active). With `Nc1ncnc2c1c(-c1cnc3[nH]ccc3c1)nn2C1CCCC1`, the Potency is 8.91 µM (active).

Take `Cc1cc(C(=O)N2CCN(c3cccc(Cl)c3)CC2)n(-c2ccccc2)n1`: the Potency was 5.01 µM (active).

As for `CNC(=O)c1ccccc1Nc1nc(Nc2ccc(N3CCOCC3)cc2OC)ncc1Cl`, the Potency was 14.1 µM (active). Take `COc1cc2c(Nc3ccc(NC(=O)c4ccccc4)cc3)ncnc2cc1OCCCN1CCOCC1`: the “activity change, negative = cytotoxicity” value was -23.9% (inactive).

For the compound `CN1CCN(Cc2ccc(NC(=O)Nc3ccc(Oc4cc(NC(=O)C5CC5)ncn4)cc3)cc2C(F)(F)F)CC1`, the Potency was 0.794 µM (active). The same measure, in the same setting: the figure for `COc1cc2c(Oc3ccc(NC(=O)C4(C(=O)Nc5ccc(F)cc5)CC4)cc3F)ccnc2cc1OCCCN1CCOCC1` is 28.2 µM (active); for `Nc1nc(Nc2ccc(S(N)(=O)=O)cc2)nn1C(=O)c1c(F)cccc1F` it is 28.2 µM (active); for `Cc1cc(Nc2nc(N[C@@H](C)c3ccc(F)cc3)c(C#N)cc2F)n[nH]1` it is 7.08 µM (active).

`Cc1[nH]nc2ccc(-c3cncc(OC[C@@H](N)Cc4ccccc4)c3)cc12`: the Potency is 3.55 µM (active). On to `Cn1cc(-c2ccncc2)c(-c2ccc(OCc3ccc4ccccc4n3)cc2)n1`, for which the “activity change, negative = cytotoxicity” value is -28.5% (inactive). For the compound `C=CC(=O)Nc1cccc(Oc2nc(Nc3ccc(N4CCN(C)CC4)cc3)ncc2Cl)c1`, the Potency is 8.91 µM (active). `COc1cccc2nc(-c3cccs3)nc(NN3C(=O)C=C(C)C3=O)c12`: the Potency is 1.58 µM (active).

As for `CC[C@@H]1C(=O)N(C)c2cnc(Nc3ccc(C(=O)NC4CCC(N5CCN(CC6CC6)CC5)CC4)cc3OC)nc2N1C(C)C` (stereo partly specified), the Potency is 0.251 µM (active). For `Cc1cc(N2CCOCC2)cc2[nH]c(-c3c(NC[C@@H](O)c4cccc(Cl)c4)cc[nH]c3=O)nc12`, the Potency was 14.1 µM (active). Regarding `CC1(C)CC(=O)c2c(C(F)(F)F)nn(-c3ccc(C(N)=O)c(NC4CCC(OC(=O)CN)CC4)c3)c2C1` (stereo unspecified), the Potency was 0.316 µM (active). `CNC(=O)CN1CCC(Oc2cc3c(Nc4cccc(Cl)c4F)ncnc3cc2OC)CC1`: the “activity change, negative = cytotoxicity” value was 0.132% (inactive). In the case of `CC(C)c1cc(-c2n[nH]c(=O)n2-c2ccc3c(ccn3C)c2)c(O)cc1O`, the Potency is 0.251 µM (active). Still for that read-out and setting: the result for `CCS(=O)(=O)c1cccc(-c2cc(C(=O)NC3CCN(C)CC3)c(C)c3[nH]c4ncc(C)cc4c23)c1` reads 1.26 µM (active); that for `O=C(Cc1ccc(-c2ccc(OCCN3CCOCC3)cc2)cn1)NCc1ccccc1`, 1.26 µM (active). In the case of `CC(C)c1cc(C(=O)N2Cc3ccc(CN4CCN(C)CC4)cc3C2)c(O)cc1O`, the Potency is 0.501 µM (active).
